# The campaign covered roughly 69,000 compounds. About 1,000 (1.4%) showed an effect of 50% or more. The sample as a whole holds a higher share of strong results than the screen did.
# Test system: Leishmania donovani
# Experiment: Leishmania intramacrophage assay
# Assay type: functional, organism-based
# Design: scale not given: in the data most compounds retested in dose-response had high values
compound,measurement,setting,value
CC(C)NC(=O)[C@@H]1C[C@@H](N)CN1C(=O)CCSCc1ccccc1,Percent Effect,"30.3 µM, […]",17.42%
CCC[C@H]1CN(CCS(C)(=O)=O)C[C@@H]1NC(=O)c1cc(CC)on1,Percent Effect,"30.3 µM, […]",-7.054%
CCS(=O)(=O)NCC1OCCc2cn(CCOC)nc21 (stereo not drawn),Percent Effect,"30.3 µM, […]",22.39%
CNc1nc(CNC(=O)Nc2cccc(COCCOC(C)C)c2)cs1,Percent Effect,"30.3 µM, […]",10.56%
Cc1cc(O)n2nc(C3CCN(C(=O)c4ccccn4)CC3)cc2n1,Percent Effect,"30.3 µM, […]",-30.04%
O=C(NCCCn1cncn1)N1CCCCCC1,Percent Effect,30 µM,20.62%
CCS(=O)(=O)NCCNC(=O)c1cc(Cl)c2c(c1)OCCCO2,Percent Effect,"30 µM, 30.03 µM",35.29%
COc1cccc2c1OCCCN(Cc1ncccc1C(=O)O)C2,Percent Effect,"30.3 µM, […]",-9.577%
CN(CCCOc1ccccc1)C(=O)CN1CCc2cncnc2C1,Percent Effect,"30 µM, 30.03 µM",6.848%
N[C@@H]1CC[C@@H](NC(=O)c2ccccc2OC(F)(F)C(F)F)C1,Percent Effect,"30.3 µM, […]",-30%
CCOCC(=O)N1C[C@@H]2COC[C@]2(c2nc(C)no2)C1,Percent Effect,"30.3 µM, […]",46.85%
Cc1noc([C@]23COC[C@H]2CN(C(=O)COC2CCCC2)C3)n1,Percent Effect,"30.3 µM, […]",14.27%
Cc1noc([C@]23COC[C@H]2CN(C(=O)Cc2ccsc2)C3)n1,Percent Effect,"30.3 µM, […]",57.44%
O=C(O)C(F)(F)F.c1cc(CN2CCC3(CCOCC3COCC3CC3)CC2)co1 (stereo not drawn),Percent Effect,"30.3 µM, […]",12%
Fc1cccc(N2CCCC3(C2)CN(c2ncccn2)CCO3)c1.O=C(O)C(F)(F)F.O=C(O)C(F)(F)F (stereo not drawn),Percent Effect,"30 µM, 30.03 µM",0.139%
Fc1cccc(N2CCCC3(CN(Cc4nccs4)CCO3)C2)c1.O=C(O)C(F)(F)F.O=C(O)C(F)(F)F (stereo not drawn),Percent Effect,"30.3 µM, […]",41.24%
c1cncc(C2=NOC3(CCN(Cc4c[nH]c5ccccc45)CC3)C2)c1,Percent Effect,"30.3 µM, […]",11.25%
CC(C)C1=NOC2(CCN(Cc3c[nH]c4ccccc34)CC2)C1,Percent Effect,"30.3 µM, […]",1.888%
c1ccc(C2=NOC3(CCN(Cc4c[nH]c5ccccc45)CC3)C2)cc1,Percent Effect,"30.3 µM, […]",96.36%
CN(C(=O)c1ccc(S(=O)(=O)NC(C)(C)C)cc1)C1(C#N)CCC1,Percent Effect,"30.3 µM, […]",6.383%
CN1CCN(Cc2nnc(C3CCN(CC4CC4)CC3)n2C)CC1,Percent Effect,"30 µM, 30.03 µM",36.3%
CC(C)=CCN1CCC(c2nnc(CN3CCN(C)CC3)n2C)CC1,Percent Effect,"30.3 µM, […]",50.84%
CN1CCC(c2nnc(CN3CCC(O)CC3)n2C)CC1,Percent Effect,"30 µM, 30.03 µM",13.07%
CCc1sc(-c2nnc(CNC(C)Cn3cccn3)o2)cc1C (stereo not drawn),Percent Effect,"30.3 µM, […]",-1.714%
O=C(c1cnc(Nc2ccccc2)nc1)N1CCC(O)(CO)CC1,Percent Effect,"30.3 µM, […]",-16.52%
CC(Cn1cccn1)NCc1cnc(N2CCCC2)nc1 (stereo not drawn),Percent Effect,"30.3 µM, […]",6.002%
c1cnn(CCNCc2cnc(N3CCCC3)nc2)c1,Percent Effect,"30.3 µM, […]",36.96%
c1ccc(Cn2cccn2)c(CNCc2cnc(N3CCCC3)nc2)c1,Percent Effect,"30.3 µM, […]",54.07%
